# Measured values taken from PubChem BioAssay (NCI).
# The panel holds about 83,000 compounds, 20% with a hit somewhere; the sample as a whole holds those more often.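 Assay: single dose, 48 h. Readout: percent growth (0 = no net growth; negative = cell death). Active: <10.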 Values without a mark were called inactive. Active and inactive are the calls of the source.
# Tests used:
# Assay in all cases: NCI-60 one-dose screen, 48 h (100 = growth as untreated, 0 = no growth, -100 = all killed)
# Conditions in all cases: 10 µM unless noted
# SR leukemia = tested on: SR leukemia
# RPMI-8226 leukemia = tested on: RPMI-8226 leukemia
# OVCAR-8 ovarian = tested on: OVCAR-8 ovarian
# OVCAR-5 ovarian = tested on: OVCAR-5 ovarian
# OVCAR-4 ovarian = tested on: OVCAR-4 ovarian
# SK-OV-3 ovarian = tested on: SK-OV-3 ovarian
# IGROV1 ovarian = tested on: IGROV1 ovarian
# OVCAR-3 ovarian = tested on: OVCAR-3 ovarian
# HS 578T breast = tested on: HS 578T breast
# NCI/ADR-RES ovarian = tested on: NCI/ADR-RES ovarian
# T-47D breast = tested on: T-47D breast
# BT-549 breast = tested on: BT-549 breast
# MDA-MB-435 melanoma = tested on: MDA-MB-435 melanoma
# SW-620 colon = tested on: SW-620 colon
# MCF7 breast = tested on: MCF7 breast
# HCT-116 colon = tested on: HCT-116 colon
# HCC-2998 colon = tested on: HCC-2998 colon
# KM12 colon = tested on: KM12 colon
SMILES,growth (SR leukemia),growth (RPMI-8226 leukemia),growth (OVCAR-8 ovarian),growth (OVCAR-5 ovarian),growth (OVCAR-4 ovarian),growth (SK-OV-3 ovarian),growth (IGROV1 ovarian),growth (OVCAR-3 ovarian),growth (HS 578T breast),growth (NCI/ADR-RES ovarian),growth (T-47D breast),growth (BT-549 breast),growth (MDA-MB-435 melanoma),growth (SW-620 colon),growth (MCF7 breast),growth (HCT-116 colon),growth (HCC-2998 colon),growth (KM12 colon)
COC(=O)[C@]12CC[C@@H](C)[C@H](C)[C@@H]1C1=CC[C@@H]3[C@@]4(C)C(C=O)=C[C@@](C)(COC(C)=O)[C@@H]4[C@H](O)C[C@@]3(C)[C@]1(C)CC2,-26.2% (active),-17% (active),-0.958% (active),-28.3% (active),9.81% (active),6.14% (active),2.81% (active),-85.7% (active),-18.3% (active),2.88% (active),-18.5% (active),-19.8% (active),-24.3% (active),-59.4% (active),-11.7% (active),-76.8% (active),-71% (active),-27.5% (active)
CC/C=C\C[C@H](O)C/C=C1/C(=O)C=C[C@@H]1C/C=C\CCCCO,-5.23% (active),-12.9% (active),-27.5% (active),39.2%,49.7%,83.2%,15.5%,2.43% (active),75.6%,9.46% (active),21.6%,-8.67% (active),-5.88% (active),-12.4% (active),13.3%,-64.6% (active),6.24% (active),-16.1% (active)
N#Cc1c(-c2cccc(Cl)c2)cc(-c2cccc(F)c2)[nH]c1=O,104%,65.4%,93.5%,95.8%,83.7%,102%,94.4%,92.7%,81.9%,98%,84.5%,86.4%,90.4%,97%,89.2%,88.5%,106%,87.9%
Cc1cccc(-c2nc(N(C)c3ccc4ncsc4c3)c3ccccc3n2)n1,17.3%,50.1%,91.2%,108%,85.7%,96.6%,68.9%,62.6%,103%,58.5%,60.6%,87.1%,-3.29% (active),57.9%,45%,65.2%,84.2%,55.4%
Cc1cccc(Cc2cnc(NC(=O)c3ccc4nnsc4c3)s2)c1,95.2%,76.4%,96.5%,84.4%,98.3%,91.8%,97.9%,104%,109%,90%,57.8%,105%,82.7%,80.5%,95%,87.7%,87.5%,77.9%
CC(=O)C(C)Cc1cc2c(cc1C)C(C)(C)CCC2(C)C (stereo unspecified),131%,100%,101%,98.6%,104%,85.7%,114%,108%,102%,98.8%,80.2%,95.5%,104%,102%,91.8%,95.1%,102%,105%
O=C(Nc1cccc(Oc2nnc(Cl)c3ccccc23)c1)Nc1ccc(Cl)c(C(F)(F)F)c1,-23.8% (active),-15.9% (active),-16.8% (active),-7.38% (active),2% (active),-44.1% (active),-16.8% (active),-41.9% (active),-17.2% (active),-28.2% (active),-24.6% (active),-37.2% (active),-78.4% (active),-62.9% (active),-35.6% (active),-71.6% (active),-86.5% (active),-60.1% (active)
CCN(CC)c1nc(SCC(=O)Nc2nc3ccc(C)cc3s2)nc(-c2ccccc2)c1C#N,2.23% (active),61.4%,89.5%,77.4%,80.7%,93.7%,65.7%,93.2%,83.4%,96.4%,75.8%,93.3%,98.5%,97.9%,85.1%,83%,110%,104%
O=[N+]([O-])c1ccc(OCCO)cc1,139%,101%,98.7%,97.1%,102%,103%,105%,99.9%,99.5%,97.8%,101%,109%,105%,101%,94.3%,103%,113%,106%
CN(C)c1ccc(-c2cc(-c3ccc(Nc4nc(Nc5ccc(Cl)cc5)nc(Nc5ccc(Cl)cc5)n4)cc3)no2)cc1,-39.3% (active),-58.6% (active),49.7%,54.6%,41.6%,80.1%,22.4%,29.8%,13.6%,41.1%,-4.43% (active),58.2%,9.44% (active),53.6%,13.4%,31.3%,-5.58% (active),28.5%
CCSC1=NC2C(N(CC)C(=O)N2CC)N1/N=C/C=C/c1ccccc1[N+](=O)[O-] (stereo unspecified),15.1%,17.3%,8.6% (active),22.8%,42.6%,28%,15.3%,-2.75% (active),6.38% (active),4.68% (active),63.3%,10.1%,-37.4% (active),16.7%,12.3%,4.16% (active),11%,10.1%
COC(=O)[C@]12CC[C@@H](C)[C@H](C)[C@@H]1C1=CC[C@@H]3[C@@]4(C)C(C=O)=C[C@@](C)(COC(=O)c5ccco5)C4=CC[C@@]3(C)[C@]1(C)CC2,-8.74% (active),4.82% (active),19.6%,8.46% (active),18.6%,27.8%,26.5%,-92.6% (active),3.14% (active),23.7%,-8.1% (active),5.64% (active),-22.3% (active),-7.67% (active),11.4%,-71.3% (active),-7.04% (active),8.54% (active)
Cc1cc(NCc2cc(Nc3ccnc4cc(Cl)ccc34)ccc2F)nc(N2CCN(c3ccccc3)CC2)n1,-24.6% (active),42.8%,58.8%,92.6%,46.2%,55.1%,41.6%,5.88% (active),47.9%,56.5%,24.5%,70.1%,38.8%,46.1%,23.9%,1.74% (active),28.2%,69.2%
Cn1c(-c2c(N)n(Cc3ccc(C(F)(F)F)cc3)c3nc(C#N)c(C#N)nc23)nc2ccccc21,-35.5% (active),-42.3% (active),7.05% (active),30%,22.6%,-4.02% (active),16.9%,-8.62% (active),12.4%,6.65% (active),4.18% (active),7.95% (active),14.9%,6.57% (active),8.74% (active),-29% (active),14.7%,5.33% (active)
COc1cccc(-c2nn(-c3ccccc3)cc2-c2ccnc(NCCNC(=O)Nc3cccc(C(F)(F)F)c3)c2)c1,-21.2% (active),32.6%,19.8%,58.4%,46.5%,44.9%,55.4%,39.2%,-21.3% (active),27.2%,0.52% (active),26.1%,29.1%,39%,15.3%,10.5%,-47% (active),2.54% (active)
COc1cc2c(cc1-c1c(C)noc1C)ncc1nc(C3CCC(F)(F)CC3)n(C3CCC(OC(F)F)CC3)c12 (stereo unspecified),33.5%,20%,65.2%,76.2%,50.5%,17.6%,70.1%,44.6%,61.4%,47.4%,22.5%,79.2%,55.2%,75.1%,26.2%,53.9%,52.1%,51.4%
CC(C)(C)n1cc(-c2ccnc(NCCCNS(=O)(=O)c3ccccc3)c2)c(-c2ccccc2)n1,31.7%,65.5%,68.9%,94%,70.4%,85.1%,78.3%,83.9%,96%,74.6%,9.34% (active),53.4%,82.1%,77.1%,62%,57.5%,78.1%,71.9%
